Results filed as inconclusive are left out. Calls of active or inactive are those of the source. The call rests on the fitted dose curve; in most records, active means well fitted curve in the direction sought with a large enough effect in the repeat runs; inconclusive means weak or mixed curves; inactive means no such curve, though single readings can be large; an effect the other way counts as inactive or inconclusive.
Key:
[1] = qHTS RealTime-Glo MT Cell Viability Assay in HEK293 cells - 0 hour (AID 1224880); further: top concentration of the series differs between compounds; nearly all actives have a fitted effect of over 45% in size
How it was run: (§1)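 600 HEK293 cells per well, dispensed already mixed with RealTime-Glo MT reagents. Compound dosing came 5 h later. The same wells were read for luminescence at 0, 8, 16, 24, 32 and 40 h of exposure at 37 C.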

[2] = A CellTox Green Cytotoxicity Assay to monitor cytotoxicity in HEK293 cells - 32 hour (AID 1224881); further: nearly all actives have a fitted effect of over 40% in size
How it was run: (§2)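 Dead-cell fluorescence measured kinetically: asymmetric cyanine dye, HEK293, 600 cells/well, 5 h settle, 23 nL cpd/DMSO, 37 C, reads 0–40 h every 8 h.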

[3] = A CellTox Green Cytotoxicity Assay to monitor cytotoxicity in HepG2 cells - 0 hour (AID 1224882); further: nearly all actives have a fitted effect of over 35% in size
How it was run: (§3)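 First, HepG2 cells (600/well) mixed with reagent were plated; second, after 5 h at 37 C they received compounds via pintool; third, fluorescence was measured at 0 h through 40 h at 8 h intervals.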

[4] = A CellTox Green Cytotoxicity Assay to monitor cytotoxicity in HepG2 cells - 32 hour (AID 1224883); further: nearly all actives have a fitted effect of over 50% in size
How it was run: as §3

[5] = A CellTox Green Cytotoxicity Assay to monitor cytotoxicity in HEK293 cells - 8 hour (AID 1224884); further: nearly all actives have a fitted effect of over 35% in size
How it was run: as §2

[6] = A CellTox Green Cytotoxicity Assay to monitor cytotoxicity in HEK293 cells - 16 hour (AID 1224888); further: nearly all actives have a fitted effect of over 35% in size
How it was run: as §2

[7] = qHTS RealTime-Glo MT Cell Viability Assay in HepG2 cells - 0 hour (AID 1224889); further: nearly all actives have a fitted effect of over 50% in size
How it was run: (§4)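 Viability was tracked continuously by NanoLuc luminescence from prosubstrate reduced by living HepG2 cells, at successive time points over 40 h of compound exposure. Cells with reagent were preincubated 5 h at 37 °C before compound addition.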

[8] = A CellTox Green Cytotoxicity Assay to monitor cytotoxicity in HepG2 cells - 8 hour (AID 1224890); further: nearly all actives have a fitted effect of over 45% in size
How it was run: as §3

[9] = qHTS assay to identify small molecule antagonists of the estrogen receptor alpha (ER-alpha) signaling pathway using the BG1 cell line in the presence of 0.1 nM 17-beta-estradiol - cell viability counter screen (AID 1259241); further: nearly all actives have a fitted effect of over 40% in size
How it was run: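 Live-cell protease activity (CellTiter-Fluor fluorescence, 30 min) was read in the same wells after VM7Luc4E2 cells had been exposed to compounds with 0.1 nM 17beta-estradiol for 22 hr at 37C.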

[10] = qHTS assay to identify small molecule antagonists of the androgen receptor (AR) signaling pathway using the MDA cell line in the presence of 0.5 nM R1881 - cell viability counter screen (AID 1259242); further: nearly all actives have a fitted effect of over 45% in size
How it was run: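 qHTS format. MDA-kb2 (MMTV-luc, AR/GR responsive) + cpd + 0.5 nM R1881 final, 16 hr 37C/0% CO2 → CellTiter-Fluor 30 min → fluorescence intensity.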

[11] = biological target: Estrogen receptor (Homo sapiens) (UniProt P03372); test: qHTS assay to identify small molecule antagonists of the estrogen receptor alpha (ER-alpha) signaling pathway using the BG1 cell line in the presence of 0.1 nM 17-beta-estradiol (AID 1259244); further: nearly all actives have a fitted effect of over 50% in size
Chain of Estrogen receptor (Homo sapiens) (P03372 whole entry, looked up): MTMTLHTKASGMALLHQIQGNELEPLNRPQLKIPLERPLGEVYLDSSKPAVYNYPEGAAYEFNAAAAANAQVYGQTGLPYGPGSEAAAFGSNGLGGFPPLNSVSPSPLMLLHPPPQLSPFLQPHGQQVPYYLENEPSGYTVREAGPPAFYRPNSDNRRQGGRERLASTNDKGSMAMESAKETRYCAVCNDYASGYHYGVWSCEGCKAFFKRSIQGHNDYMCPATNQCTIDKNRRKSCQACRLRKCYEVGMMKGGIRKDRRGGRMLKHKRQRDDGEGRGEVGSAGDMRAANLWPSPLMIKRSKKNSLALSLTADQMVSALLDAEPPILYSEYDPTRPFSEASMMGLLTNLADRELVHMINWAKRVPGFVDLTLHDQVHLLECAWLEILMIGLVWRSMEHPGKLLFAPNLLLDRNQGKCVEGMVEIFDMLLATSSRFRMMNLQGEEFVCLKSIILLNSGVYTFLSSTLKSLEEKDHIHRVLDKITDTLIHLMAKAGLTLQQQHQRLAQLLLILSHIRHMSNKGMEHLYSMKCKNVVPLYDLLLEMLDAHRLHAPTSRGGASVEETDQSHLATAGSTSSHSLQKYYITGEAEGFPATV
How it was run: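 Reporter is a stably transfected luciferase under four estrogen responsive elements in VM7Luc4E2 cells expressing native full-length ER-alpha; inhibition of 0.1 nM (final) 17beta-estradiol-driven signal over 22 h is read by luminescence.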

[12] = qHTS assay to identify small molecule HDAC inhibitors (AID 1259364);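 further: wild-type HCT-116 cells with endogenous class I/II HDAC activity; top concentration of the series differs between compounds; nearly all actives have a fitted effect of over 45% in size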
How it was run: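 Quantitative high-throughput format: overnight-seeded HCT-116 cells got compounds for 2 hr at 37C; HDAC-Glo I/II reagent added, 30 min RT, luminescence measured.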

[13] = qHTS assay to identify small molecule HDAC inhibitors - cell viability counter screen (AID 1259365); further: series mostly up to about 92 µM; nearly all actives have a fitted effect of over 50% in size
How it was run: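 HCT-116 (wild type), 1,500 cells/well, overnight 37C/5% CO2; compound in DMSO 2hr; CellTiter-Glo 30min RT; luminescence read.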

[14] = qHTS assay to identify small molecule agonists of the sonic hedgehog signaling (Shh) pathway - cell viability counter screen (AID 1259366); further: nearly all actives have a fitted effect of over 50% in size
How it was run: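 CellTiter-Fluor fluorescence read-out, 1 hr at 37C, added after 23hr compound exposure. Cells: 3T3 Gli1-Luc, an NIH/3T3 clone with stably integrated Gli1-Luc reporter, plated 4hr before compound.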

[15] = qHTS assay to identify small molecule antagonists of the sonic hedgehog signaling (Shh) pathway - cell viability counter screen (AID 1259367); further: nearly all actives have a fitted effect of over 55% in size
How it was run: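 Fluorescence read-out (CellTiter-Fluor, 1 hr at 37C) taken after 23 hr compound treatment of 3T3 Gli1-Luc cells stimulated with conditioned medium. Cells were seeded at 2,000 per well and pre-incubated 4 hr.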

[16] = qHTS RealTime-Glo MT Cell Viability Assay in HepG2 cells - 16 hour (AID 1224885); further: nearly all actives have a fitted effect of over 50% in size
How it was run: as §4

[17] = qHTS RealTime-Glo MT Cell Viability Assay in HEK293 cells - 24 hour (AID 1224886)
How it was run: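 Viability tracked continuously by luminescence as live cells reduce a prosubstrate for NanoLuc; HEK293 cells preincubated 5 h, compound-treated at 37 C, and read at 0, 8, 16, 24, 32 and 40 h.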

[18] = qHTS RealTime-Glo MT Cell Viability Assay in HEK293 cells - 8 hour (AID 1224887)
How it was run: as §1
On the % scale 0 is the no-effect control and ±100 the full control effect.

O=C(CCS)OCC(COC(=O)CCS)(COC(=O)CCS)COC(=O)CCS
inactive: Potency [1] | Potency [2] | Potency [3] | Potency [4] | Potency [5] | Potency [6] | Potency [7] | Potency [8] | Potency [9] | Potency [10] | Potency [11] | Potency [12] | Potency [13] | Potency [14] | Potency [15]

CCCCCCCCCCCCCCN(C)C
inactive: activity change, negative = cytotoxicity [1] 0% [at 15.8 µM] | cytotoxicity increase [2] -32.2% [at 15.8 µM] | cytotoxicity [3] -1.15% [at 15.8 µM] | cytotoxicity increase [4] -7.28% [at 15.8 µM] | cytotoxicity increase [5] -28% [at 15.8 µM] | activity change [6] -30.9% [at 15.8 µM, stronger effect = higher value] | activity change, negative = cytotoxicity [7] -19.6% [at 15.8 µM] | cytotoxicity increase [8] -1.47% [at 15.8 µM] | activity change, negative = cytotoxicity [9] 0.479% [at 19 µM] | viability change, negative = cytotoxic [10] -2.29% [at 19 µM] | activity change, negative = inhibition [11] 15.5% [at 19 µM] | activity change, negative = inhibition [12] 1.53% [at 19 µM] | activity change, negative = cytotoxicity [13] 3.73% [at 19 µM] | viability change, negative = cytotoxic [14] -0.743% [at 19 µM] | viability change, negative = cytotoxic [15] 4.21% [at 19 µM]

CC(C)(C)CCCCCCOC(=O)c1ccccc1C(=O)OCCCCCCC(C)(C)C
inactive: Potency [1] | Potency [2] | Potency [3] | Potency [4] | Potency [16] | Potency [17] | Potency [18] | Potency [6] | Potency [7] | Potency [8] | Potency [9] | Potency [10] | Potency [11] | Potency [12] | Potency [13] | Potency [14] | Potency [15]

CC(=O)OCCC(C)CC(C)(C)C (stereo not given)
inactive: Potency [1] | Potency [2] | Potency [3] | Potency [4] | Potency [16] | Potency [17] | Potency [18] | Potency [6] | Potency [7] | Potency [8] | Potency [9] | Potency [10] | Potency [11] | Potency [12] | Potency [13] | Potency [14]

COc1ccc(N)c([N+](=O)[O-])c1
inactive: Potency [1] | Potency [2] | Potency [3] | Potency [4] | Potency [5] | Potency [17] | Potency [18] | Potency [6] | Potency [7] | Potency [8] | Potency [9] | Potency [10] | Potency [13] | Potency [14]

Cc1ccccc1S(N)(=O)=O
inactive: Potency [1] | Potency [2] | Potency [3] | Potency [4] | Potency [16] | Potency [17] | Potency [18] | Potency [6] | Potency [7] | Potency [8] | Potency [9] | Potency [10] | Potency [12] | Potency [13] | Potency [14] | Potency [15]

CC1=CC[C@@H]2C[C@H]1C2(C)C
inactive: activity change, negative = cytotoxicity [1] -16.1% [at 15.8 µM] | cytotoxicity increase [2] 1.12% [at 15.8 µM] | cytotoxicity [3] -3.74% [at 15.8 µM] | cytotoxicity increase [4] -9% [at 15.8 µM] | activity change, negative = cytotoxic [16] 1.14% [at 15.8 µM] | activity change, negative = cytotoxicity [17] 1.87% [at 15.8 µM] | activity change, negative = cytotoxicity [18] -0.368% [at 15.8 µM] | activity change [6] 1.29% [at 15.8 µM, stronger effect = higher value] | activity change, negative = cytotoxicity [7] -1.11% [at 15.8 µM] | cytotoxicity increase [8] -9.84% [at 15.8 µM] | activity change, negative = cytotoxicity [9] 3.19% [at 19 µM] | viability change, negative = cytotoxic [10] 1.84% [at 19 µM] | activity change, negative = inhibition [11] 11.8% [at 19 µM] | activity change, negative = inhibition [12] 0.0628% [at 19 µM] | activity change, negative = cytotoxicity [13] -0.126% [at 19 µM] | viability change, negative = cytotoxic [14] -0.75% [at 19 µM] | viability change, negative = cytotoxic [15] -2.9% [at 19 µM]

— PubChem BioAssay (Tox21)
